Reference: PubChem BioAssay
Active and inactive are the calls of the source.

Assays:
[1] = tested on: Human papillomavirus type 1a protein E7 (residues 44-93); assay: small molecules binding HPV E7 44-93 – biochemical, small-molecule microarray, residues 44-93, 635 nm fluorescence, primary screen (AID 1108); conditions: fluorescence 635 nm, higher = more signal;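 further: E7 fragment applied at 1 µg/mL in TBST for 1 h at 4 C; score combines spot fluorescence with its signal to noise ratio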
[2] = hepatitis C replication reporter changes, two-sided – Huh7 cells, luciferase reporter, HCV replication inhibitor project, primary screen (AID 1109); conditions: Huh7 HCV replicon luciferase reporter, 48 h; higher = more signal;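 further: huh7 hepatoma cells harbouring a luciferase neomycin HCV replicon reporter; luciferase luminescence as measure of HCV replicon replication; test concentration not given here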
[3] = target: Left-right determination factor 2 (Homo sapiens) (UniProt O00292); assay: small molecules binding LEFTY2 protein – biochemical, small-molecule microarray, 635 nm fluorescence scan, primary screen (AID 1110); conditions: higher = more signal
Sequence of Left-right determination factor 2 (Homo sapiens) (O00292 whole entry, looked up): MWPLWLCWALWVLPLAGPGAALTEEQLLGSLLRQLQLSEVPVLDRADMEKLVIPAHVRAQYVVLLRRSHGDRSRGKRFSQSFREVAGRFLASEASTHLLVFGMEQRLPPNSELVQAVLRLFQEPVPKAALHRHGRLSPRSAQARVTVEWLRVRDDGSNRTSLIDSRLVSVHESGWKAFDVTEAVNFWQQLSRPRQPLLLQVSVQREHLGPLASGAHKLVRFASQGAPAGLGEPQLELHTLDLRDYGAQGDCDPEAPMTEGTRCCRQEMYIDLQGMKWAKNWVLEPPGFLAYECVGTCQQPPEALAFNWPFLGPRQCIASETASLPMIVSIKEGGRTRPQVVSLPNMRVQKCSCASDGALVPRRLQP

[4] = target: Calmodulin-1 (Homo sapiens) (UniProt P0DP23); assay: small molecules binding calmodulin-1 with EGTA – biochemical, small-molecule microarray, Cy5-labelled CALM1, profiling panel (AID 1111); conditions: Cy5-CALM1 binding fluorescence, higher = more signal;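 further: labelled calmodulin applied in Tris saline Tween buffer holding calcium plus EGTA and DTT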
[5] = target: Calmodulin-1 (Homo sapiens) (UniProt P0DP23); assay: small molecules binding Ca-loaded calmodulin-1 – biochemical, small-molecule microarray, Cy5-labelled CALM1, plus calcium, artefact control for SMM control-protein annotation, profiling panel (AID 1112); conditions: Cy5-CALM1 binding fluorescence, higher = more signal;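 further: score merges spot fluorescence with signal to noise from triplicate slides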
[6] = probe aWnt5a binding to arrayed compounds – biochemical, biotinylated probe, 635/667 nm fluorescence, primary screen (AID 1113); conditions: small-molecule microarray, higher = more signal;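 further: score merges 667 nm fluorescence intensity with signal-to-noise per printed feature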
[7] = probe aShh binding to arrayed compounds – biochemical, biotinylated probe, 635/667 nm fluorescence, primary screen (AID 1114); conditions: small-molecule microarray, higher = more signal;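 further: probe is biotin-labelled aShh protein from a stem cell growth factor screen; measures binding of labelled protein to compounds printed on the slide; score merges feature fluorescence at 667 nm with signal-to-noise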
[8] = probe aNog binding to arrayed compounds – biochemical, biotinylated probe, 635/667 nm fluorescence, primary screen (AID 1115); conditions: small-molecule microarray, higher = more signal;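 further: probe is biotinylated aNog protein used at 0.15 µg/mL for 1 h at 4 C; z-score combines 667 nm fluorescence of each spot with its signal to noise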
[9] = target: Torsin-1A-interacting protein 1 (Homo sapiens) (UniProt Q5JTV8); assay: compound microarray binding of lysate hLAP1 – cell lysate, small-molecule microarray, COS7 lysate, 635/667 nm fluorescence, primary screen (AID 1116); conditions: 635 nm fluorescence, higher = more signal
Sequence of Torsin-1A-interacting protein 1 (Homo sapiens) (Q5JTV8 whole entry, looked up): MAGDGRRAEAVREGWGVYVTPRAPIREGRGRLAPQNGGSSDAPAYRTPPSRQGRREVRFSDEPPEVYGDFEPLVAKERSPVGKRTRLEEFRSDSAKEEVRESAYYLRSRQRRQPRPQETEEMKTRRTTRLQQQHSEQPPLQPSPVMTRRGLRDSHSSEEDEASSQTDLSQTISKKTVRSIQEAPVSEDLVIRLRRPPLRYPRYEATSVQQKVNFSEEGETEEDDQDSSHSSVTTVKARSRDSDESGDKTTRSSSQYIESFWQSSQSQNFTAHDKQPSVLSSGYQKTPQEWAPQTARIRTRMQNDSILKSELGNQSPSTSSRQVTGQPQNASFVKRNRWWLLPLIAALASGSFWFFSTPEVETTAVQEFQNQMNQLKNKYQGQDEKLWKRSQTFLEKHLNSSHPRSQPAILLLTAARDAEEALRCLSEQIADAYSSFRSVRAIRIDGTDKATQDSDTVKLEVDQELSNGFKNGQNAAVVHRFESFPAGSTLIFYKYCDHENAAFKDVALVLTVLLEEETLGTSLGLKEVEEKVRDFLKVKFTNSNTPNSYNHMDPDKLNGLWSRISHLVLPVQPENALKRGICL

[10] = target: Alpha-bungarotoxin (Bungarus multicinctus) (UniProt P60615); assay: compounds binding labelled alpha-BTX control protein – biochemical, small-molecule microarray, Alexa647 label, 635/667 nm fluorescence, artefact control for SMM control protein annotation, profiling panel (AID 1117); conditions: alpha-BTX-A647 binding fluorescence, higher = more signal
Sequence of Alpha-bungarotoxin (Bungarus multicinctus) (P60615 whole entry, looked up): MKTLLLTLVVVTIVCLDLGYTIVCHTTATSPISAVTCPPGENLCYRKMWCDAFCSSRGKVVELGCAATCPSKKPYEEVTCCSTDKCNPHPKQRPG

[11] = target: Albumin (Bos taurus) (UniProt P02769); assay: compounds binding labelled BSA control protein – biochemical, small-molecule microarray, Alexa647 label, 635/667 nm fluorescence, artefact control for SMM control protein annotation, profiling panel (AID 1118); conditions: BSA-A647 binding, fluorescence 635 nm, higher = more signal;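 further: score merges 667 nm emission intensity and signal-to-noise per printed compound spot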
Sequence of Albumin (Bos taurus) (P02769 whole entry, looked up): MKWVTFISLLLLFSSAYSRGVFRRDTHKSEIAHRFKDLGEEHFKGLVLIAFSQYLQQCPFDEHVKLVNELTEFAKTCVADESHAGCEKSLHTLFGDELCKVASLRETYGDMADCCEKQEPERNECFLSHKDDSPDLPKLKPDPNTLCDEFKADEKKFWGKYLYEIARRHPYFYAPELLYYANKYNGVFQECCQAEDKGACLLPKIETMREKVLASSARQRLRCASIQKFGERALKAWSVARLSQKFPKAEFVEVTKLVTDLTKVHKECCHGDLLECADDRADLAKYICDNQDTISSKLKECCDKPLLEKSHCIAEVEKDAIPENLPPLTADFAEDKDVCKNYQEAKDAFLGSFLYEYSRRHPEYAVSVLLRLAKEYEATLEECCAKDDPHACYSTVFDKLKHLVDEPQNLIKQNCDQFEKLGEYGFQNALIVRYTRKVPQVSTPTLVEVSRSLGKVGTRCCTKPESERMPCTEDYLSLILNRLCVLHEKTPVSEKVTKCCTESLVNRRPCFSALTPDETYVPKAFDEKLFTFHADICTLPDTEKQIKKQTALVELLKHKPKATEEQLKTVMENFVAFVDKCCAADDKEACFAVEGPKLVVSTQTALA

[12] = probe aXIP binding to arrayed compounds – biochemical, NeuroSMM set, 635/667 nm fluorescence, primary screen (AID 1119); conditions: small-molecule microarray, higher = more signal, called active from +8 up or from −8 down;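 further: probe is the protein aXip251-270 applied at 1 µg/mL to compound-printed slides; binding of probe to printed compounds measured as 667 nm fluorescence plus signal to noise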
[13] = probe aNOTCH3 binding on compound microarray – biochemical, small-molecule microarray, 635/667 nm fluorescence, primary screen (AID 1120); conditions: higher = more signal;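 further: probe is a biotin-tagged antibody raised against NOTCH3 rather than NOTCH3 protein; score merges spot fluorescence near 667 nm with spot signal to noise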
[14] = probe aNOTCH2 binding on compound microarray – biochemical, small-molecule microarray, 635/667 nm fluorescence, primary screen (AID 1121); conditions: higher = more signal;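 further: score merges feature fluorescence read at 667 nm with its signal to noise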
[15] = target: Carbonic anhydrase 2 (Homo sapiens) (UniProt P00918); assay: compounds binding carbonic anhydrase 2 – biochemical, small-molecule microarray, Alexa647-labelled CAII, profiling panel (AID 1122); conditions: CAII-A647 binding fluorescence, higher = more signal
[16] = COS7 lysate on small-molecule microarray, probe aHis, 635 nm (AID 1123); conditions: COS7 cell lysate, fluorescence, higher = more signal;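 further: z-score combines 667nm fluorescence intensity with signal-to-noise per printed compound spot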
[17] = probe aLAP1 signal on lysate-treated microarray – cell lysate, small-molecule microarray, COS7 lysate, primary screen (AID 1124); conditions: probe aLAP1, fluorescence, higher = more signal;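 further: lysate comes from COS7 cells expressing LAP1 and is applied at 0.3 µg/mL; score merges spot fluorescence near 667 nm with signal-to-noise over triplicate slides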
[18] = tested on: Sam68 (KHDRBS1); assay: compounds binding KHDRBS1 protein – biochemical, small-molecule microarray, 635 nm fluorescence, primary screen (AID 1125); conditions: higher = more signal;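 further: score merges 667 nm channel intensity with signal to noise over triplicate slides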
[19] = tested on: Chordin-like protein 2 (CHRDL2); assay: compounds binding chordin-like 2 – biochemical, small-molecule microarray, 635 nm fluorescence, primary screen (AID 1126); conditions: fluorescence 635 nm, higher = more signal;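 further: printed compound slides probed with Chrdl2 protein at 4 µg/mL for 1 h at 4 C; score merges 667 nm emission intensity with signal to noise over three replicate slides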
[20] = target: Concanavalin-A (Canavalia ensiformis) (UniProt P02866); assay: compounds binding concanavalin A lectin – biochemical, small-molecule microarray, Alexa647 label, 635 nm, artefact control for SMM control protein annotation, primary screen (AID 1127); conditions: ConA-A647 binding fluorescence, higher = more signal;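 further: z combines 667 nm emission intensity with signal-to-noise across three replicate slides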
Sequence of Concanavalin-A (Canavalia ensiformis) (P02866 whole entry, looked up): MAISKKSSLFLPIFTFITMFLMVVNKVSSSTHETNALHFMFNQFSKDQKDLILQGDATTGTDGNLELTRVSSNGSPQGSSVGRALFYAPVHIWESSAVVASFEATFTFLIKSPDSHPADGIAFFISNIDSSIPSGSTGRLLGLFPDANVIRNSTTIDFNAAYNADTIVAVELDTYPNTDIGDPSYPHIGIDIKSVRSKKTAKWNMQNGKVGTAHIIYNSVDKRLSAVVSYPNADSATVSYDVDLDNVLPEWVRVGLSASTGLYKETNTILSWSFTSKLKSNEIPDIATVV

| Compound | composite z-score [1] | z-score [2] | composite z-score [3] | composite z-score [4] | composite z-score [5] | composite z-score [6] | composite z-score [7] | composite z-score [8] | composite z-score [9] | composite z-score [10] | composite z-score [11] | composite Z-score [12] | composite z-score [13] | composite z-score [14] | composite z-score [15] | composite z-score [16] | composite z-score [17] | composite z-score [18] | composite z-score [19] | composite z-score [20] |
| --- | --- | --- | --- | --- | --- | --- | --- | --- | --- | --- | --- | --- | --- | --- | --- | --- | --- | --- | --- | --- |
| COC(=O)[C@@]1(Cc2ccc(F)cc2)[C@H]2c3cc(C(=O)N(C)C)n(CCc4ccc(O)c(OC)c4)c3C[C@H]2CN1C(=O)c1ccccc1 | 0.768 | 1.09 | 0.543 | 0.187 | -0.323 | 1.2 | 2.74 | 2.48 | 0.279 | 0.434 | 0.24 | -0.399 (inactive) | 0.842 | 1.02 | 0.25 | 0.694 | 0.311 | 0.326 | 0.497 | -0.0415 |
| Cc1cc(C)cc(N2C(=O)CSC2c2cccc([N+](=O)[O-])c2)c1 (stereo not given) | 0.0826 | -1.26 | 0.571 | 1.6 | 0.463 | 0.0873 | 0.0815 | 0.0373 | 0.516 | 1.7 | 0.892 | 0.027 (inactive) | -0.0023 | -0.124 | 0.621 | 1.94 | 0.798 | 1.3 | 0.052 | 1.19 |
| O=C1NC(=O)C2C1C=CC(C(O)c1cccc3ccccc13)N2Nc1ccc(Cl)cc1Cl (stereo not given) | 1.38 | -0.445 | -0.908 | 1.49 | 0.973 | 0.0654 | 0.481 | 1.4 | 0.723 | 1.1 | 0.205 | -0.288 (inactive) | 0.0496 | 0.0915 | 0.358 | 2.12 | 0.818 | 0.762 | -0.155 | 1.07 |
| CCCCC(=C=CC[C@@H](O)c1ccccc1OCCO)C[C@@H](O)COCc1ccccc1 | 0.0941 | -1.45 | -0.608 | -0.275 | -0.0639 | 0.384 | -0.237 | -0.124 | 0.694 | 1.02 | 0.338 | -0.0202 (inactive) | -0.281 | -0.148 | 0.47 | 1.95 | 0.207 | 0.471 | -0.893 | -0.525 |
| O=C1O[C@H](c2ccccc2)[C@H](c2ccccc2)N2[C@H]1[C@@H](C(=O)NC[C@H](O)c1ccccc1)[C@]1(C(=O)Nc3ccc(C#CCCO)cc31)[C@H]2c1ccc(OCCO)cc1 | 1.1 | -1.32 | -0.312 | 1.1 | 0.547 | -0.0758 | 0.241 | 0.509 | 0.213 | 1.16 | 0.834 | 0.182 (inactive) | 0.0311 | -0.0666 | 0.627 | 1.7 | -0.0479 | 1.29 | -0.327 | 1.08 |
| CCOC(=O)C[C@H]1[C@H](OC(=O)c2cc3ccccc3oc2=O)[C@@H](NC(=O)c2ccc(-c3ccccc3)cc2)c2cc(OCCCO)ccc2N1C(=O)c1ccc2ccccc2n1 | 1.38 | -0.989 | 0.48 | 0.0371 | -0.455 | -0.104 | -0.195 | -0.253 | 0.624 | 0.422 | 0.111 | 0.6 (inactive) | 0.0864 | -0.147 | 0.4 | 0.837 | 0.205 | 1.32 | 0.492 | 0.708 |
| COC(=O)[C@@]1(Cc2ccc(F)cc2)[C@H]2c3cc(C(=O)N4CCCC4)n(CCN4CNCC4=O)c3C[C@H]2CN1C(=O)c1ccccc1 | 1.44 | -1.8 | -1 | -0.606 | -0.234 | 0.307 | 0.151 | -0.158 | 2.1 | 1.07 | 0.975 | -0.476 (inactive) | 0.323 | -0.0345 | 0.766 | 3.18 | 0.197 | 0.592 | -0.834 | 0.63 |
| C[C@H]1NC(=O)[C@@]23C(=O)N[C@@H](Cc4ccccc4)C2[C@H](C)[C@@]2(C)O[C@H]2C3/C=C/C/C=C\CNC(=O)[C@H](Cc2ccccc2)NC1=O (stereo not given in full) | 0.395 | -1.02 | 0.154 | 0.15 | -0.849 | -0.0445 | -0.0533 | -0.196 | -0.285 | 0.107 | -0.474 | -0.721 (inactive) | -0.145 | -0.127 | 0.281 | 0.205 | 0.0898 | 0.127 | 0.636 | 0.501 |
| COc1cc(OC)c(C(O)C2C=CC3C(=O)N(c4ccccc4)C(=O)C3N2Nc2ccccc2)cc1Br (stereo not given) | 1.4 | -0.801 | -0.263 | 1.02 | 0.285 | -0.0346 | -0.138 | -0.0604 | 0.474 | 0.665 | 0.911 | -0.565 (inactive) | 0.245 | -0.117 | 0.457 | 1.33 | 0.468 | 1.19 | -1.07 | 1.1 |
| C=CCNC(=O)[C@H]1[C@@H]2C(=O)O[C@@H](c3ccccc3)[C@@H](c3ccccc3)N2[C@@H](c2ccc(O)cc2)[C@]12C(=O)Nc1ccc(C#CC3(O)CCCCCC3)cc12 | 0.903 | -0.979 | 0.405 | 0.823 | 0.215 | -0.036 | 0.0358 | 0.557 | 0.854 | 0.448 | 0.201 | -0.005 (inactive) | 0.0961 | -0.0695 | 0.714 | 2.11 | 0.355 | 1.1 | 0.215 | 0.556 |
| COC(=O)[C@@]1(Cc2ccccc2N=[N+]=[N-])N=C(c2ccc(OCCCO)cc2)O[C@H]1c1ccccc1N=[N+]=[N-] | 0.193 | -3.4 | -0.182 | 0.178 | -0.62 | 0.027 | -0.064 | 1.05 | 0.435 | 0.726 | -0.908 | 0.332 (inactive) | 0.149 | 0.0977 | 0.355 | 1.44 | 0.494 | 0.996 | 0.456 | 0.851 |
